Measured values published in PubChem BioAssay (NCATS).
Where “and” joins values, the source holds several entries; their conditions need not be identical. Equal values may be shown once. Calls of active or inactive are those of the source. Unless noted, calls come from the whole dose curve.

Experiments:
[1] = biological target: Vitamin D3 receptor (Homo sapiens) (UniProt P11473); experiment: qHTS assay for small molecule agonists of vitamin D receptor signaling (AID 588543);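 note: 0% = DMSO basal and 100% = reference agonist control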
In short: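 GeneBLAzer VDR-UAS-bla HEK293T cells in 2% charcoal-stripped FBS medium were dosed with compound titrations for 16 h at 37 °C; CCF4 β-lactamase readout (405 nm ex, 460/530 nm em). EC50 and efficacy from Hill fits, normalized to 50 nM calcitriol (100%) and DMSO (0%).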

[2] = biological target: Estrogen receptor (Homo sapiens) (UniProt P03372); experiment: qHTS assay for small molecule antagonists of estrogen receptor alpha signaling (AID 588513; active = well fitted curve in the direction sought with a large enough effect in the signal ratio, with a control signal flat, not every such curve was filed as active; inconclusive = small, poorly fitted or top-dose-only effect, or effect the other way, or a change in a side signal; inactive = no such curve, though single readings can be large or run the other way; the % refers to the signal ratio; note: potency is the fitted concentration of half-maximal effect)
In short: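 ER-alpha-UAS-bla GripTite HEK 293 cells in medium with 2% charcoal/dextran-treated FBS were preincubated 4 h at 37 C, dosed with compound (1:2 titration), stimulated with 0.5nM 17-beta-estradiol for 18 h, then read by CCF4 beta-lactamase fluorescence.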

[3] = biological target: Estrogen receptor (Homo sapiens) (UniProt P03372); experiment: qHTS assay for small molecule agonists of estrogen receptor alpha signaling (AID 588514);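 note: 0% = vehicle only and 100% = reference agonist; nearly all actives have a fitted effect of over 70% in size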
In short: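 EC50 and efficacy came from Hill fits of beta-lactamase reporter signal (CCF4 dye, 2 h at room temperature) scaled between DMSO and 20 nM 17-beta-estradiol. Agonist mode: HEK293 ER-alpha-UAS-bla cells in charcoal/dextran-stripped serum medium, 18 h compound exposure at 37 C.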

[4] = biological target: Peroxisome proliferator-activated receptor gamma (Homo sapiens) (UniProt P37231); experiment: qHTS assay for small molecule agonists of peroxisome proliferator-activated receptor gamma signaling (AID 588536; active = well fitted curve in the direction sought with a large enough effect in the signal ratio, with a control signal flat, not every such curve was filed as active; inconclusive = small, poorly fitted or top-dose-only effect, or effect the other way, or a change in a side signal; inactive = no such curve, though single readings can be large or run the other way; the % refers to the signal ratio;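 note: 0% = DMSO basal wells and 100% = rosiglitazone at 2 µM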)
In short: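 Cells were plated and held 6–6.5 h at 37 C, then compounds were added as a titration series. After a further 16 h, CCF4 dye was loaded for 2 h at room temperature and emission at 460/530 nm recorded.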

[5] = biological target: Vitamin D3 receptor (Homo sapiens) (UniProt P11473); experiment: qHTS assay for small molecule antagonists of vitamin D receptor signaling (AID 588541);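 note: receptor activated by calcitriol during compound treatment; series mostly up to about 77 µM; % is set by controls: 0 for no effect and ±100 for the full control effect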
In short: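 VDR-UAS-bla HEK293T cells in 2% charcoal-stripped FBS were stimulated with 1-alpha,25-dihydroxyvitamin D3 (3 nM final) plus compound for 16 h at 37 C. The beta-lactamase CCF4 readout was normalized to 50 nM agonist and DMSO, and Hill fits gave IC50.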

[6] = biological target: Ubiquitin carboxyl-terminal hydrolase 1 (Homo sapiens) (UniProt O94782); experiment: Inhibitors of USP1/UAF1: Pilot qHTS (AID 504865; active = well fitted inhibition curve with a large enough effect; inconclusive = small, poorly fitted or top-dose-only effect;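 note: rhodamine fluorescence freed from ubiquitin-rhodamine substrate followed over time; top concentration of the series differs between compounds; % is set by controls: 0 for no effect and ±100 for the full control effect; nearly all actives have a fitted effect of over 35% in size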)
In short: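 USP1/UAF1 complex (1nM) preincubated with compound 15 min at room temperature, then Ub-Rho substrate (150nM final) added. Fluorescence read kinetically at 480/540 nm, 6 reads every 60 seconds. Buffer: 50mM HEPES pH 7.8, 0.5mM EDTA, 0.1 mg/ml BSA, 1mM TCEP, 0.01% Tween-20.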

[7] = biological target: Bile acid receptor (Homo sapiens) (UniProt Q96RI1); experiment: qHTS assay for small molecule antagonists of farnesoid X receptor signaling (AID 588526); note: % is set by controls: 0 for no effect and ±100 for the full control effect
In short: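 Antagonist mode: titrated compounds tested against chenodeoxycholic acid stimulation (normalized to 50 uM CDCA and DMSO) in GeneBLAzer HEK293T cells for 16 h. Beta-lactamase read by CCF4 fluorescence; IC50 from Hill fits.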

[8] = biological target: Glucocorticoid receptor (Homo sapiens) (UniProt P04150); experiment: qHTS assay for small molecule agonists of glucocorticoid receptor signaling (AID 588532; active = well fitted curve in the direction sought with a large enough effect in the signal ratio, with a control signal flat; inconclusive = small, poorly fitted or top-dose-only effect, or a change in a side signal; inactive = no such curve, though single readings can be large or run the other way; the % refers to the signal ratio;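 note: 100% = dexamethasone at 0.1 µM and 0% = DMSO only wells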); details: HeLa MMTV-bla, beta-lactamase ratio, agonist, 18 h; stronger effect = higher value; percent of dexamethasone control, DMSO zero
In short: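 HeLa GRE-bla reporter cells; 18 h compound exposure at 37 C; 2 h CCF4 loading at room temperature; fluorescence at 460 and 530 nm; EC50 by Hill equation.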

[9] = biological target: Glucocorticoid receptor (Homo sapiens) (UniProt P04150); experiment: qHTS assay for small molecule antagonists of glucocorticoid receptor signaling (AID 588533; active = well fitted inhibition curve with a large enough effect in the signal ratio, with a control signal flat, not every such curve was filed as active; inconclusive = small, poorly fitted or top-dose-only effect, or effect the other way, or a change in a side signal; the % refers to the signal ratio; note: % is set by controls: 0 for no effect and ±100 for the full control effect)
In short: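 Antagonist-mode qHTS: compound titrations added to GRE-bla HeLa cells, then dexamethasone 2 nM final; 18 h, 37 C. CCF4 FRET fluorescence normalized to dexamethasone and DMSO; IC50 from Hill fit.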

[10] = biological target: Peroxisome proliferator-activated receptor delta (Homo sapiens) (UniProt Q03181); experiment: qHTS assay for small molecule agonists of peroxisome proliferator-activated receptor delta signaling (AID 588534);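 note: 0% = DMSO basal wells and 100% = positive control agonist at 10 µM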
In short: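 Agonist-mode beta-lactamase reporter readout (CCF4 dye, 2 h at RT) after 18 h at 37 °C exposure to a titration; Hill-equation fitting gave EC50 and maximal response.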

[11] = qHTS assay for small molecule antagonists of peroxisome proliferator-activated receptor delta signaling (AID 588535; active = well fitted inhibition curve with a large enough effect in the signal ratio, with a control signal flat, not every such curve was filed as active; inconclusive = small, poorly fitted or top-dose-only effect, or effect the other way, or a change in a side signal; inactive = no such curve, though single readings can be large or run the other way; the % refers to the signal ratio;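 for max response: cells co-treated with a PPAR-delta agonist as stimulator during compound exposure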); details: HEK293T PPARd-UAS-bla, beta-lactamase FRET ratio, 18 h; 460 nm channel
In short: (§1)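 Fluorescence from CCF4-loaded GeneBLAzer PPAR-delta-UAS-bla HEK293T cells (2 hrs RT loading) quantified reporter inhibition after an 18 hr, 37 C compound exposure across a titration.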

[12] = biological target: Peroxisome proliferator-activated receptor delta (Homo sapiens) (UniProt Q03181); experiment: as above
In short: as §1

[13] = biological target: Peroxisome proliferator-activated receptor gamma (Homo sapiens) (UniProt P37231); experiment: qHTS assay for small molecule antagonists of peroxisome proliferator-activated receptor gamma signaling (AID 588537; active = well fitted inhibition curve with a large enough effect in the signal ratio, with a control signal flat, not every such curve was filed as active; inconclusive = small, poorly fitted or top-dose-only effect, or effect the other way, or a change in a side signal; the % refers to the signal ratio;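 note: reporter cells co-stimulated with 50 nM rosiglitazone agonist during compound treatment; % of control where 0% means no effect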)
In short: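 Fluorescence at 460 and 530 nm (405 nm excitation) reported beta-lactamase cleavage of CCF4 after 2 h room-temperature loading. HEK293 reporter cells in 1% charcoal/dextran-treated FBS had received compound and rosiglitazone for 16 h.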

[14] = biological target: Androgen receptor (Homo sapiens) (UniProt P10275); experiment: qHTS assay for small molecule agonists of androgen receptor signaling (AID 588515; active = well fitted curve in the direction sought with a large enough effect in the signal ratio, with a control signal flat; inconclusive = small, poorly fitted or top-dose-only effect, or effect the other way, or a change in a side signal; inactive = no such curve, though single readings can be large or run the other way; the % refers to the signal ratio; note: % is set by controls: 0 for no effect and ±100 for the full control effect); details: AR-UAS-bla HEK293, beta-lactamase ratio, agonist 16 h; stronger effect = higher value
In short: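 Stimulation of an AR-responsive β-lactamase reporter in GripTite HEK293 cells was measured after 16 h compound exposure at 37 °C, via CCF4 fluorescence after 2 h RT. EC50 from Hill fits, normalized to R1881 at 30 nM.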

[15] = biological target: Androgen receptor (Homo sapiens) (UniProt P10275); experiment: qHTS assay for small molecule antagonists of androgen receptor signaling (AID 588516; active = well fitted curve in the direction sought with a large enough effect in the signal ratio, with a control signal flat, not every such curve was filed as active; inconclusive = small, poorly fitted or top-dose-only effect, or effect the other way, or a change in a side signal; inactive = no such curve, though single readings can be large or run the other way; the % refers to the signal ratio; note: % is set by controls: 0 for no effect and ±100 for the full control effect)
In short: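 AR-UAS-bla-GripTite HEK 293 cells (2000/well, 5 h at 37 C) received compound titrations, then R1881 at 10 nM final; after 16 h at 37 C, CCF4 dye 2 h RT, beta-lactamase fluorescence read; IC50 from Hill fits.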

Vitamin D3 receptor (Homo sapiens), sequence (P11473 whole entry, looked up): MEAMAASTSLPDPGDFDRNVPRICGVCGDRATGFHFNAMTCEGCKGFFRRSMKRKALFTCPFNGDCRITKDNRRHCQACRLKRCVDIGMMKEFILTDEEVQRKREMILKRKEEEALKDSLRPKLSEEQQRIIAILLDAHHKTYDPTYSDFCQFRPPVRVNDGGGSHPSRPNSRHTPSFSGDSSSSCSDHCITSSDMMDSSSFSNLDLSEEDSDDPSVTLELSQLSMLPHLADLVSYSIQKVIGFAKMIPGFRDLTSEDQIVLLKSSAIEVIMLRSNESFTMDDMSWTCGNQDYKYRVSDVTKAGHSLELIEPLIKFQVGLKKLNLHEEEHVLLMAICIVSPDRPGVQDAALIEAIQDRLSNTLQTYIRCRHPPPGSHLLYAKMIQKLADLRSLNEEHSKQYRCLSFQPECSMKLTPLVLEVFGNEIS
Peroxisome proliferator-activated receptor gamma (Homo sapiens), sequence (P37231 whole entry, looked up): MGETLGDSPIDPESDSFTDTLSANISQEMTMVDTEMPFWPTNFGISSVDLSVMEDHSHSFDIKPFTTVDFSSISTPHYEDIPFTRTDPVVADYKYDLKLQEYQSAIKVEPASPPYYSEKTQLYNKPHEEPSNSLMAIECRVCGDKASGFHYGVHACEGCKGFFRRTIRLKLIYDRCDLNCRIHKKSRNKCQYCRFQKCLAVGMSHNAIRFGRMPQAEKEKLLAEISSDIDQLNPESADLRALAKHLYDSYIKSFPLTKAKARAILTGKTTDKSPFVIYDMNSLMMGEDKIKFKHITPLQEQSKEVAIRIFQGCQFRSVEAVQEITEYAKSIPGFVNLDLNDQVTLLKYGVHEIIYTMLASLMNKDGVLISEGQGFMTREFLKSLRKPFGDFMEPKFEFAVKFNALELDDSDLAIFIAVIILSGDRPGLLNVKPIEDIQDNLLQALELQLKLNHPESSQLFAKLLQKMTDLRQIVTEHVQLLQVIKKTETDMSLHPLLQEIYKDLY
Bile acid receptor (Homo sapiens), sequence (Q96RI1 whole entry, looked up): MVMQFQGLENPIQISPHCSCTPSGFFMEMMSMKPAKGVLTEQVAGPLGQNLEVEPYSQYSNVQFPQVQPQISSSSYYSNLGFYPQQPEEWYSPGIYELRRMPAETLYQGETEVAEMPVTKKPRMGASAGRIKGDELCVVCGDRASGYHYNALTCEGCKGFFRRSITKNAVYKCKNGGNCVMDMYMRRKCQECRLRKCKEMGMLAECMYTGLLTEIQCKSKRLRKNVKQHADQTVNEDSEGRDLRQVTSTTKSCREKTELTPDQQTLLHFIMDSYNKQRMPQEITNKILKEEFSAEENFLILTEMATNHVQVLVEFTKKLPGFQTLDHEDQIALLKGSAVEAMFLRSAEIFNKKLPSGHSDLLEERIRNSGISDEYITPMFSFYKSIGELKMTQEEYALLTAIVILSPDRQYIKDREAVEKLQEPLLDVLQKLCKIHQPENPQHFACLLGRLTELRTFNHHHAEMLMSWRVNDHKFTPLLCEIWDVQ
Ubiquitin carboxyl-terminal hydrolase 1 (Homo sapiens), sequence (O94782 whole entry, looked up): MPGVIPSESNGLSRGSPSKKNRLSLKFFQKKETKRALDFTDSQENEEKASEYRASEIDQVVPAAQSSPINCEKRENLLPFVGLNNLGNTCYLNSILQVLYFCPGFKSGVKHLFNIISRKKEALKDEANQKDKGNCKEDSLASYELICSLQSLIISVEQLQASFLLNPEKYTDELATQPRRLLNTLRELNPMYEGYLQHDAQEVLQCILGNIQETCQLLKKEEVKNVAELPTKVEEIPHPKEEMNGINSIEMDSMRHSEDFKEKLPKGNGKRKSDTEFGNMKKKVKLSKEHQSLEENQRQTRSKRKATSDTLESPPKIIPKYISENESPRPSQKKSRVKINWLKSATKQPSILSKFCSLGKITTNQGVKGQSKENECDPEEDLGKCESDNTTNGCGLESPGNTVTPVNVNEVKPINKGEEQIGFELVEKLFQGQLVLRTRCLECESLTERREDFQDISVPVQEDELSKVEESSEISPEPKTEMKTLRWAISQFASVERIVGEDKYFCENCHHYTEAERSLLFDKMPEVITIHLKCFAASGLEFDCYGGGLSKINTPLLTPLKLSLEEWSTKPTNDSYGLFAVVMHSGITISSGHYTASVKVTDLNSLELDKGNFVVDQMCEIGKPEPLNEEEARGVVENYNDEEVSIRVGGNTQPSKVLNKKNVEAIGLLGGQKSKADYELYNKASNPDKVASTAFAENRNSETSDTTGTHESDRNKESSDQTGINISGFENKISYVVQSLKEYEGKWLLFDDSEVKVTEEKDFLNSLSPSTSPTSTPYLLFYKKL
Peroxisome proliferator-activated receptor delta (Homo sapiens), sequence (Q03181 whole entry, looked up): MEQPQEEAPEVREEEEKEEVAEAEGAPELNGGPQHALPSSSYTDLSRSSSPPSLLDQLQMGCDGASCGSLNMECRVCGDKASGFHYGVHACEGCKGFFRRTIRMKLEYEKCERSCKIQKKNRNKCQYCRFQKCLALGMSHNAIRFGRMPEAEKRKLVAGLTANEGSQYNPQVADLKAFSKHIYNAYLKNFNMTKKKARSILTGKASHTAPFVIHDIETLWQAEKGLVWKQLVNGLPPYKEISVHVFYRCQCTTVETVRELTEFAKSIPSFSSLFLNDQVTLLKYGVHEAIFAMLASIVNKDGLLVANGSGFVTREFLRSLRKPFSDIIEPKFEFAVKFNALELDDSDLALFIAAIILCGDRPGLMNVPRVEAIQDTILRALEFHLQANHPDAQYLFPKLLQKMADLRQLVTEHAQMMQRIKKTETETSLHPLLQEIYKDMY
Estrogen receptor (Homo sapiens), sequence (P03372 whole entry, looked up): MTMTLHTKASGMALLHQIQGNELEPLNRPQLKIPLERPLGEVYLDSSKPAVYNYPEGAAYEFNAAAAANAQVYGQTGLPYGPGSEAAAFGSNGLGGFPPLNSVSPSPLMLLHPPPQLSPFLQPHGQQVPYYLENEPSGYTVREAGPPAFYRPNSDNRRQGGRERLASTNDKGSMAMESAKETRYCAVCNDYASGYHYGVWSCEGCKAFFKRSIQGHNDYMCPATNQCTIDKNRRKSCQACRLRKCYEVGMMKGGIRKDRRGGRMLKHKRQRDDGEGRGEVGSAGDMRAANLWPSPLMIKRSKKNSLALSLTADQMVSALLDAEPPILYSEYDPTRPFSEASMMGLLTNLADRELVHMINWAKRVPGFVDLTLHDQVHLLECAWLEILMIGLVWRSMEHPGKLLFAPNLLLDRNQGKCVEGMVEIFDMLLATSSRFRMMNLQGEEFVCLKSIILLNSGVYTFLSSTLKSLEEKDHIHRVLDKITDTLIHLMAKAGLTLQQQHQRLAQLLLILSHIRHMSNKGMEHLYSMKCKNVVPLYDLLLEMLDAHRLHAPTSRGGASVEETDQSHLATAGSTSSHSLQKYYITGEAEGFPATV
Androgen receptor (Homo sapiens), sequence (P10275 whole entry, looked up): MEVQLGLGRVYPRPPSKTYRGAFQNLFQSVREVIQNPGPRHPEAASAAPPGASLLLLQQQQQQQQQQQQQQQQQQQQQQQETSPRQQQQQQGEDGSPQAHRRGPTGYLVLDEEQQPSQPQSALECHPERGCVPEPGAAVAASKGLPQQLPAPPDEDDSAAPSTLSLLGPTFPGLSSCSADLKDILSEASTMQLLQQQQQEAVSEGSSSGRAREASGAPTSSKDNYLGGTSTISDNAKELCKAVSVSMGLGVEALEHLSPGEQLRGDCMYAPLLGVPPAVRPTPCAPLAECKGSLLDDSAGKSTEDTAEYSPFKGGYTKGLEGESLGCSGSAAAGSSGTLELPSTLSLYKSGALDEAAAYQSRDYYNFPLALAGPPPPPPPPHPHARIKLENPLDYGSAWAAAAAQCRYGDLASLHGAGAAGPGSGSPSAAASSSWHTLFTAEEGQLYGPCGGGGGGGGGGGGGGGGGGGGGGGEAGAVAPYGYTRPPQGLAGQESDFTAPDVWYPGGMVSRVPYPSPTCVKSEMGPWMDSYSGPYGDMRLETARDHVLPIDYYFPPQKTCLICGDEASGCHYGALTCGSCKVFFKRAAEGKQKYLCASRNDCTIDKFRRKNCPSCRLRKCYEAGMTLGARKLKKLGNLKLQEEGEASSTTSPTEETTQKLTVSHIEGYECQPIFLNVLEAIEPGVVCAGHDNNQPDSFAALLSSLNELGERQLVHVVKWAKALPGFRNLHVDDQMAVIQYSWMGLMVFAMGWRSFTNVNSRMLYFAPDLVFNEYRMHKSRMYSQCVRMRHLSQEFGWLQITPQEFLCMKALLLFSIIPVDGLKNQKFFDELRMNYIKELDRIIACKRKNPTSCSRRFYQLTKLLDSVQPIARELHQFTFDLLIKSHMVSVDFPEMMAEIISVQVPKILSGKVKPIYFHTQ
Glucocorticoid receptor (Homo sapiens), sequence (P04150 whole entry, looked up): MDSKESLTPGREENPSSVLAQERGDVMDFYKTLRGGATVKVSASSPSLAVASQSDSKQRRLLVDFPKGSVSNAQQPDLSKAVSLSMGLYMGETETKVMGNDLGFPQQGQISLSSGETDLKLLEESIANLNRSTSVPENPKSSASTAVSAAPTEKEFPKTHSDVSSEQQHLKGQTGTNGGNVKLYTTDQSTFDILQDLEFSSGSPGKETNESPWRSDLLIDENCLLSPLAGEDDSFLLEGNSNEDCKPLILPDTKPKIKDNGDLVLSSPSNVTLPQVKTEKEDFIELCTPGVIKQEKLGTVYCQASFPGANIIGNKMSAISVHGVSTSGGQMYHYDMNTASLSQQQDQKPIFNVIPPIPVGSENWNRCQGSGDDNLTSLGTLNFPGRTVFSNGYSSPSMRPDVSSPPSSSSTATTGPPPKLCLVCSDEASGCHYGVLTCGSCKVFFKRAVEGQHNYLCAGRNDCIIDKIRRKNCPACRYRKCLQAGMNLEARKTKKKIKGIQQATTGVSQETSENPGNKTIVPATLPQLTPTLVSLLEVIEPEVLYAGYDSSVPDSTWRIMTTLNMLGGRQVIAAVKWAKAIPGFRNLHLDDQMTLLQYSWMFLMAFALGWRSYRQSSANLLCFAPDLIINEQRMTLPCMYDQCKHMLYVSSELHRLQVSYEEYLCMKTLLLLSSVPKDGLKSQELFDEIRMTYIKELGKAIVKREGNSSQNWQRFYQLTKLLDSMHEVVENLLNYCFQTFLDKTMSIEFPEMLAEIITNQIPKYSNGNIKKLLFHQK

CC[C@H](C)[C@H]1O[C@]2(C=C[C@@H]1C)C[C@@H]1C[C@@H](C/C=C(\C)[C@@H](O[C@H]3C[C@H](OC)[C@@H](O[C@H]4C[C@H](OC)[C@@H](O)[C@H](C)O4)[C@H](C)O3)[C@@H](C)/C=C/C=C3\CO[C@@H]4[C@H](O)C(C)=C[C@@H](C(=O)O1)[C@]34O)O2
inactive: outcome [1]

O=[N+]([O-])c1ccc(F)c([N+](=O)[O-])c1
inactive: Potency [2] | Potency [3] | outcome [4] | Potency [5] | outcome [1]

Clc1ccccc1Cl
4.84%: max response [11]
inactive: Potency [6] | Potency [7] | activation [8] 2.7% | Potency [9] | outcome [10] | outcome [12] | outcome [4] | Potency [5] | outcome [1]

ClC1C(Cl)C(Cl)C(Cl)C(Cl)C1Cl (stereo unspecified)
inactive: Potency [6] | Potency [7] | outcome [10] | outcome [12] | outcome [4] | Potency [13]

C[C@H]1CC[C@@H]2[C@@H](C)[C@H]3[C@H](C[C@H]4[C@@H]5CC=C6CC(O[C@@H]7O[C@H](CO)[C@H](O)[C@H](O[C@@H]8O[C@H](CO)[C@@H](O)[C@H](O)[C@H]8O)[C@H]7O[C@H]7O[C@@H](C)[C@H](O)[C@@H](O)[C@H]7O)CC[C@]6(C)[C@H]5CC[C@]34C)N2C1 (stereo partly specified)
inactive: Potency [3] | activation [8] -7.38% | Potency [9] | outcome [10] | Potency [13] | Potency [5] | outcome [1]
active: Potency [2] 22.4 µM [inconclusive]

C=CCN=C=S
17.5%: max response [11]
inactive: Potency [6] | Potency [2] | Potency [3] | outcome [10] | outcome [12] | outcome [4] | Potency [5] | outcome [1]

CC(C)CCON=O
inactive: Potency [6] | activation [8] -2.48% | Potency [9] | outcome [10] | outcome [12] | outcome [4] | Potency [13] | Potency [5] | outcome [1]
8.58%: max response [11]

O=C(NCNC(=O)NC1C(=O)NC(=O)N1CO)NC1C(=O)NC(=O)N1CO (stereo unspecified)
13.7%: max response [11]
inactive: Potency [6] | activation [14] 0.237% | Potency [7] | activation [8] -2.2% | Potency [9] | outcome [10] | outcome [12] | outcome [4] | Potency [13]

O=C(O)C(Cl)(Cl)Cl
-10%: max response [11]
inactive: Potency [6] | outcome [10] | outcome [12] | outcome [4] | Potency [13] | Potency [5] | outcome [1]

O=CC=O
inactive: Potency [6] | Potency [2] | Potency [3] | activation [14] 7.81% | outcome [15] | activation [8] -1.86% | Potency [9] | outcome [10] | outcome [4]

CCOC(=O)c1ccccc1C(=O)OCC
inactive: Potency [6] | Potency [2] | Potency [3] | activation [8] -2.44% and -3.91% | Potency [9] | outcome [10] | outcome [12] | outcome [4] | Potency [13] | Potency [5] | outcome [1]
24.2% and 33.2%: max response [11]

C[C@]12CCC(=O)C[C@@H]1CC[C@@H]1[C@@H]2CC[C@]2(C)[C@@H](O)CC[C@@H]12
inactive: Potency [6] | Potency [5] | outcome [1]
